Results filed as inconclusive are left out. Active and inactive are the calls of the source. Calls follow the shape of the dose curve; as a rule, active = well fitted activation curve with a large enough effect; inconclusive = small, poorly fitted or top-dose-only effect; inactive = flat fitted curve, though single readings scatter.
Potency is read from the fitted curve at half-maximal effect.

The nature of this assay: Validation screen for small molecules that induce DNA re-replication in SW480 colon adenocarcinoma cells (AID 504364). As to activity (re-replication induction): 0% is about no effect. The following applies: DNA re-replication phenotype (high-content imaging); series mostly up to 46.1 µM; activity (re-replication induction): at the top concentration. From the text:
H Molecular Libraries Probe Production Network [MLPCN]
NIH Chemical Genomics Center [NCGC]
Assay Provider: Melvin DePamphilis, NICHD, NIH
Eukaryotic cells normally restrict genome duplication to once per cell division. When this process is aberrant, DNA re-replication occurs when cells reinitiate DNA replication before the first round of replication is complete. DNA re-replication induces the DNA damage response, arrests cell proliferation, and triggers apoptosis. The cell cycle components cyclin A, Cdt-1, Cdc6 and geminin are critical regulators of this process and their misregulation results in DNA re-replication in normal and cancer cells. To identify compounds that induce re-replication in normal cells, an image-based assay was used to measure DNA content of nuclei, as detected by the fluorescent DNA binding dye, Hoechst. Cell nuclei were imaged by a fluorescence scanning plate imager and compounds that induce DNA re-replication were identified by the increase of nuclei with elevated fluorescence intensity.#
For screening, 250 cells in 5 uL/well were dispensed into black clear 1536-well plates (Aurora) using a solenoid-based dispenser. Following transfer of 23 nL compound or DMSO vehicle by a pin tool, the plates were incubated 48 hr at 37 C and 5% CO2. After addition of 1 uL/well Hoescht stain, the plates were incubated 40 min at 37 C, 5% CO2 and total intensity of fluorescent objects (nuclei) were enumerated by an Acumen Explorer Ex3 (TTP LabTech) fluorescence scanning plate imager (405 nm excitation, 500-530 nm emission).
Keywords: NIH Roadmap, MLPCN, MLI, MLSMR, qHTS, NCGC, DNA replication, cancer
As for `CNCCCC12CCC(c3ccccc31)c1ccccc12`, the “activity (re-replication induction)” value is -2.17% (inactive).

With `NC(CO)C(=O)NNCc1ccc(O)c(O)c1O` (stereo not given), the “activity (re-replication induction)” value was -0.938% (inactive).

As to `O=C(CCCN1CCC(O)(c2ccc(Cl)cc2)CC1)c1ccc(F)cc1`, the “activity (re-replication induction)” value is 0.21% (inactive).

As for `NCCc1cnc[nH]1`, the “activity (re-replication induction)” value is -9% (inactive).

For `Cc1cn([C@H]2C=C[C@@H](CO)O2)c(=O)[nH]c1=O`, the “activity (re-replication induction)” value is 5.48% (inactive).

For the compound `O=c1c(-c2ccc(O)cc2)coc2cc(O)cc(O)c12`, the “activity (re-replication induction)” value was 2.56% (inactive).

In the case of `Fc1ccc([C@@H]2CCNC[C@H]2COc2ccc3c(c2)OCO3)cc1`, the “activity (re-replication induction)” value is 11.8% (inactive).

As to `CN1C2CCC1CC(OC(=O)C(CO)c1ccccc1)C2` (stereo not given), the Potency result was “inactive”.

For the compound `CN(C)CCC=C1c2ccccc2C=Cc2ccccc21`, the “activity (re-replication induction)” value is 3.07% (inactive).

Take `COc1ccccc1OCC(O)CN1CCN(CC(=O)Nc2c(C)cccc2C)CC1` (stereo not given): the “activity (re-replication induction)” value was 4.42% (inactive).

On to `Cc1cnc(C(=O)NCCc2ccc(S(=O)(=O)NC(=O)NC3CCCCC3)cc2)cn1`, for which the “activity (re-replication induction)” value was -1.8% (inactive).

For `CC(C)(Oc1ccc(C2CC2(Cl)Cl)cc1)C(=O)O` (stereo not given), the “activity (re-replication induction)” value was -0.682% (inactive).

Take `Nc1c2c(nc3ccccc13)CCCC2`: the “activity (re-replication induction)” value was -3.74% (inactive).

With `O=c1c(O)c(-c2ccc(O)c(O)c2)oc2cc(O)cc(O)c12`, the “activity (re-replication induction)” value is 14.6% (inactive).

`CCOC(=O)C(C)(C)Oc1ccc(Cl)cc1`: the “activity (re-replication induction)” value is 0.137% (inactive).

As to `N[C@@H](Cc1c[nH]c2ccc(O)cc12)C(=O)O`, the “activity (re-replication induction)” value was -2.39% (inactive).

Consider `Clc1ccccc1C(c1ccccc1)(c1ccccc1)n1ccnc1`, for which the “activity (re-replication induction)” value is 15.7% (inactive).

Consider `CCCNCC(O)COc1ccccc1C(=O)CCc1ccccc1` (stereo not given), for which the “activity (re-replication induction)” value was 9.74% (inactive).

On to `CN1CCC(=C2c3ccccc3C=Cc3ccccc32)CC1`, for which the “activity (re-replication induction)” value is 12.4% (inactive).

`NC(=O)OCC(COC(N)=O)c1ccccc1`: the “activity (re-replication induction)” value was -6.99% (inactive).

As to `CC(C)Cc1ccc(C(C)C(=O)O)cc1` (stereo not given), the “activity (re-replication induction)” value was -5.99% (inactive).

Regarding `COC(=O)Nc1nc2ccc(C(=O)c3cccs3)cc2[nH]1`, the Potency is 116 nM (active).

For the compound `Cn1cnc2c1c(=O)[nH]c(=O)n2C`, the “activity (re-replication induction)” value is 3.31% (inactive).

For `CN1CCN2c3ccccc3Cc3ccccc3C2C1` (stereo not given), the “activity (re-replication induction)” value is 13.6% (inactive).

As to `CC[N+](CC)(CC)CCOc1cccc(OCC[N+](CC)(CC)CC)c1OCC[N+](CC)(CC)CC`, the “activity (re-replication induction)” value was -0.604% (inactive).

In the case of `NC(=O)NO`, the “activity (re-replication induction)” value is -5.78% (inactive).

For the compound `O=C(C1CCCCC1)N1CC(=O)N2CCc3ccccc3C2C1` (stereo not given), the “activity (re-replication induction)” value is -6.94% (inactive).

Take `Cc1ccc(C(=O)Nc2ccc(S(=O)(=O)O)c3cc(S(=O)(=O)O)cc(S(=O)(=O)O)c23)cc1NC(=O)c1cccc(NC(=O)Nc2cccc(C(=O)Nc3cc(C(=O)Nc4ccc(S(=O)(=O)O)c5cc(S(=O)(=O)O)cc(S(=O)(=O)O)c45)ccc3C)c2)c1`: the “activity (re-replication induction)” value was -12.5% (inactive).

For `C[C@](N)(Cc1ccc(O)c(O)c1)C(=O)O`, the “activity (re-replication induction)” value is -6.78% (inactive).

As for `O=C1N(c2ccccc2)c2ccccc2C1(Cc1ccncc1)Cc1ccncc1`, the “activity (re-replication induction)” value is 15.8% (inactive).

Take `CN(C)CCCN1c2ccccc2CCc2ccc(Cl)cc21`: the “activity (re-replication induction)” value was 28.6% (inactive).

Take `CN(C)CCOC(c1ccccc1)c1ccccc1`: the “activity (re-replication induction)” value is 12.8% (inactive).

Consider `CCC1(C)CC(=O)NC1=O` (stereo not given), for which the “activity (re-replication induction)” value is -8.82% (inactive).

As to `Nc1ccn([C@H]2CC[C@@H](CO)O2)c(=O)n1`, the “activity (re-replication induction)” value was 1.11% (inactive).

For the compound `NCCCCCC(=O)O`, the “activity (re-replication induction)” value is -0.0959% (inactive).

`Nc1nc2c(ncn2COC(CO)CO)c(=O)[nH]1`: the “activity (re-replication induction)” value was -13.5% (inactive).

Consider `Clc1ccc2c(c1)C(N1CCNCC1)=Nc1ccccc1O2`, for which the “activity (re-replication induction)” value was 4.96% (inactive).

With `Clc1ccc(C(c2ccccc2Cl)C(Cl)Cl)cc1` (stereo not given), the “activity (re-replication induction)” value is 0.197% (inactive).

In the case of `Cc1cc(C(C)(C)C)cc(C)c1CC1=NCCN1`, the “activity (re-replication induction)” value was 9.85% (inactive).

Turning to `CN1CCC(=C2c3ccccc3CC(=O)c3sccc32)CC1`, the “activity (re-replication induction)” value was -0.441% (inactive).

These data come from PubChem BioAssay (NCATS).
